From PubChem
Sfp inh – blocks B. subtilis Sfp PPTase activity; Biochemical Sfp PPTase activity, qHTS; Potency, µM, for inactives: largest response in the series, negative = inhibition, hits mostly inhibitors; 310,000 compounds, 3.5% hits;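 note: the enzyme is Sfp with the accession as filed and its product quenches rhodamine fluorescence; potency is the fitted concentration of half-maximal effect; 0% = enzyme reaction without inhibitor and -100% = no enzyme wells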
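Sfp 15 nM + cpd, 15 min RT; start w/ rhodamine-CoA 5 uM, BHQ-2-YbbR 12.5 uM (final); 50 mM Hepes pH 7.6, 10 mM MgCl2, 0.01% NP-40, 0.01% BSA; read 525/598 nm at 0 and 30 min.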
Giardia killer – kills Giardia lamblia; Giardia lamblia trophozoite viability; 340,000 compounds, 0.15% hits; activity change, % at 7.66 µM, hits read low; in the data active = activity change below about -80%; inconclusive = between about -30% and that limit;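 note: parasites exposed to compound for two days anaerobically before the ATP read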
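Giardia trophozoites, 100 cells per well, were exposed to compounds for 48 hrs at 37 deg C under anaerobic conditions; viability was then read as ATP content by bioluminescence after 15-30 min at room temperature.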
ELG1 repair inh – blocks ELG1-dependent DNA repair in HEK293T cells. HEK293T ELG1-luciferase reporter, luminescence, 16 h; DNA damage induced by 5-fluorouridine. Potency, µM (highest dose often 46.1 µM), inactives show at the top dose activity change, negative = inhibition, hits mostly inhibitors. 330,000 compounds, 2.3% hits; note: potency is the fitted concentration of half-maximal effect; nearly all actives have a fitted effect of over 55% in size
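Cells (2,000 per well) received 5-fluorouridine plus test compound or DMSO and were incubated 16 hr at 37 °C, 5% CO2. Luciferase activity was read by luminescence 30 min after ONE-Glo addition; signal suppression marked inhibition of damage-induced ELG1 function.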
Coupling enz – inhibits coupling enzyme system, counter-screen for aldolase hits; coupling enzyme system counterscreen, AmpLite Red fluorescence; activity change, negative = inhibition, % at 58.2 µM, hits read low; 290,000 compounds, 0.67% hits; AID 2472; in the data active = activity change below about -30%
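Coupling enzymes only (glyceraldehyde-3-phosphate) + compound, at 57.5 uM final, 10 min RT; add substrate/coupling/AmpLite Red mix, 20 min RT; fluorescence ex 525/em 598 nm. Actives flag coupling-system interference.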
Numbers without * were called inactive; ? = inconclusive; . = no result shown; ! = not confirmed by another sample. Compounds with a hit are over-represented: about 5.5% of the library has one in this group of screens. Unless noted, calls come from the whole dose curve; as a rule, active = well fitted curve in the direction sought with a large enough effect; inconclusive = small, poorly fitted or top-dose-only effect, or another doubt; inactive = no such curve, though single readings can be large; an effect the other way counts as inactive or inconclusive. Unless noted, % is set by controls: 0 for no effect and ±100 for the full control effect.

SMILES	Sfp inh	Giardia killer	ELG1 repair inh	Coupling enz
CCc1ccc2c(c1)C(NC(C)=O)C(=O)N2CC (configuration not stated)	56µM*	4	0%	-11
C=CCN1C(=O)/C(=c2\sc3nc(=O)c(Cc4ccc(OC)c(OC)c4)nn3c2=O)c2ccccc21	16µM*	8	-5%	6
COc1cc2c(cc1O)-c1ccccc1CN(C)C2	-21%	.	.	1
O=C(NCc1ccccc1)NCc1cccs1	15%	5	?	2
CCC(=O)Nc1cccc(C2=NOC3(C2)C[C@@H](C(N)=O)N(C(=O)CC)C3)c1 (some centres not stated)	6%	12	13%	3
CC(OC(=O)CCN=C1NS(=O)(=O)c2ccccc21)C(=O)Nc1ccc(S(N)(=O)=O)cc1 (configuration not stated)	.	-3	-4%	.
CC(C)CNC(=S)N(CCCO)Cc1cc2cc3c(cc2[nH]c1=O)OCCO3	-13%	?	?	-1
N#CC(c1nc2ccccc2nc1N1CCCC1)S(=O)(=O)c1ccccc1 (configuration not stated)	-26%	8	?	-2
Cc1cc(Br)cc(Cl)c1OC(=O)c1ccncc1	-23%	-8	1%	1
N[C@H](C(=O)N[C@@H]1C(=O)N2C(C(=O)O)=C(Cl)CS[C@@H]12)c1ccccc1	35µM*!	.	.	-2
O=C(Nc1ccccc1O)c1ccc([N+](=O)[O-])cc1	20%	?	27%	0
O=C(Nc1ccc2oc(-c3ccncc3)nc2c1)c1ccccc1	13%	5	-4%	0
O=C1C=C(c2cccc3c2sc2ccccc23)C[C@@H](c2ccc(F)cc2)C1	.	13	13µM*	.
O=c1[nH]c(-c2cccnc2)nc2ccccc12	10%	-4	11%	1
NC(=S)Cc1nc2n(n1)Cc1ccccc1-2	56µM*	-11	?	3
Cc1nc(NC(=O)CC(C)C)sc1-c1csc(Nc2ccc(Cl)cc2Cl)n1	-3%	-18	15µM*	2
COc1cc(NC(=S)Nc2ncccc2C)cc(OC)c1OC	50µM*	3	-2%	1
COc1cccc(Cn2c(=O)c(-c3cccs3)nc3cnc(OCc4ccccc4)nc32)c1	22%	.	.	4
CCOCC(=O)Nc1cc(S(=O)(=O)N2CCOCC2)ccc1N1CCCCC1	11µM*	6	-17%	1
COc1ccc(S(=O)(=O)N(CC(=O)NCc2ccco2)C2CCCCC2)cc1OC	50µM*	-5	13%	3
CCOC(=O)c1c(-c2ccccc2)csc1NC(=O)CSc1nc(N)cc(N)n1	9%	-3	-23%	-1
O=C(Nc1ccc(N2CCOCC2)c2nonc12)C1CCCC1	?	24	?	-41*
c1ccc(-c2cn(C[C@H]3CC[C@H](Cn4cc(-c5ccccn5)nn4)O3)nn2)nc1	-14%	-9	14%	-1
C=CCOc1ccc(/C=C2\SC(=S)N(C(C(=O)O)c3ccccc3)C2=O)cc1 (configuration not stated)	-9%	5	-1%	-2
S=c1[nH]nc(Nc2ccccc2Cl)s1	-93%	9	?	1
SMILES	Sfp inh	Giardia killer	ELG1 repair inh	Coupling enz
O=C(Nc1nnc2n1CCS2)c1ccc(Br)o1	56µM*	-18	?	2
C(=C\c1nnc2c3ccccc3ncn12)/c1ccccc1	?	7	?	-5
O=C(c1cccc(Br)c1)N1CCCc2ccccc21	-1%	15	-17%	0
N#Cc1cc2c(nc1SCC(=O)N1CCCCC1)CCCC2	1%	16	18%	-1
Cc1ccccc1-c1cccc([C@@H]2C[C@H]3[C@H](CON3C)CN2C(=O)C(C)(C)C)c1	.	17	.	.
CCCCCc1ccc(OCCOCCn2c[n+](C)c3ccccc32)c(CCCCC)c1	50µM*	5	7.3µM*	0
